Data from paper PMC4336329 (PLoS ONE, 2015).
The campaign covered roughly 310,000 compounds. About 14,000 (4.5%) showed an effect of 50% or more. Effects have a minus sign here. The sample holds strong results, similar compounds and a random draw of the others, so the mix is not that of the screen.

Target: human ether-à-go-go-related gene (hERG) potassium channel (human, UniProt Q12809)
Assay: primary screen, population patch clamp on CHO cells stably expressing hERG; higher = less effect of the substance
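Also: peak tail current of the secondary pulse compared with the same well before compound.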

human ether-à-go-go-related gene (hERG) potassium channel, sequence (Q12809 whole entry, looked up): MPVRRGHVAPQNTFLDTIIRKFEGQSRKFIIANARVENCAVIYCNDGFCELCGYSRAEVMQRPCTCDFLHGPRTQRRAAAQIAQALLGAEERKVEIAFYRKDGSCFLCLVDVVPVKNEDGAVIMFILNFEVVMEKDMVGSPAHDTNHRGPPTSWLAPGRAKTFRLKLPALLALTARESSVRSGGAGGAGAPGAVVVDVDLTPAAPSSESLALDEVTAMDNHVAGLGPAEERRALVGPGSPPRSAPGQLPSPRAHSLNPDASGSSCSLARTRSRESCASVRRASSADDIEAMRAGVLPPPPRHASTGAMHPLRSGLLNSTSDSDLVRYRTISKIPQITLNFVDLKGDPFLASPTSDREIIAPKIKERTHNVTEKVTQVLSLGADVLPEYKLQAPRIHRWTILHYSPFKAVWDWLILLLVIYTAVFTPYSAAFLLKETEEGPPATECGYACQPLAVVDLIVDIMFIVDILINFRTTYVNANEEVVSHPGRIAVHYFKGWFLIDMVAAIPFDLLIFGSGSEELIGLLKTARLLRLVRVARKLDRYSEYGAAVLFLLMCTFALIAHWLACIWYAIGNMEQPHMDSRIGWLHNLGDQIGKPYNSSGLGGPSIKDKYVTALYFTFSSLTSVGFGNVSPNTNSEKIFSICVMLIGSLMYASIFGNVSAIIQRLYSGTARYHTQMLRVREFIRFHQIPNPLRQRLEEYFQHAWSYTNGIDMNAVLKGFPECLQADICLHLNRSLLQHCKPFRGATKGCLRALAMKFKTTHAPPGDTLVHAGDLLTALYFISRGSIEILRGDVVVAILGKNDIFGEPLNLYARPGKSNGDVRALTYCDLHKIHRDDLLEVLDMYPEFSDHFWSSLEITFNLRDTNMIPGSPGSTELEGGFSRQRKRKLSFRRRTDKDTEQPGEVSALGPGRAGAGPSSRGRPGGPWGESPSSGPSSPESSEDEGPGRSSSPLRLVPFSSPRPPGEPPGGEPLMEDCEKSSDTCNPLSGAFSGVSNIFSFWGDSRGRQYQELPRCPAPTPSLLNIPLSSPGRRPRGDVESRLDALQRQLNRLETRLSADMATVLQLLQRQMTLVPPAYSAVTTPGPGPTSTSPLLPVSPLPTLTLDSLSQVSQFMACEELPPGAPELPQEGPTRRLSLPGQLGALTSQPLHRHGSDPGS

Structure (SMILES)	hERG current change (%, negative = inhibition) at 10uM [%]
Nc1ccccc1C(=O)NCCCN1CCOCC1	15.6
Cc1c(N=Cc2ccc(-c3ccc(Cl)cc3)o2)c(=O)n(-c2ccccc2)n1C	-15.3
CC(NC(=O)C[n+]1cccc(Br)c1)c1ccccc1.[Cl-] (centres unmarked)	17.6
O=C(C1=C[C@H](c2ccc3c(c2)OCO3)C[C@H](OCCCCO)O1)N1CCN(Cc2ccc3c(c2)OCO3)CC1	-69.1
CN(Cc1ccccc1Br)C(=O)CN1C(=O)NC2(CCCCCC2)C1=O	-11.1
O=C(c1ccncc1)c1ccc(N2CCN(C3CC(=O)N(Cc4cccs4)C3=O)CC2)cc1 (centres unmarked)	-79.3
O=C(CCN1CCCCO1)N1CCCC(Nc2ccc(F)cc2)C1 (centres unmarked)	12.7
CCn1ccnc1CN(C)C(=O)C1CCC(=O)N(Cc2cccc(C(F)(F)F)c2)C1 (centres unmarked)	-22.8
O=C(CSc1nnc(-c2ccco2)n1Cc1ccccc1)NC(=O)NCc1ccco1	-74.7
Cc1ccc(CNC(=O)C23CN(Cc4ccccc4)CC2C(c2cccc([N+](=O)[O-])c2)=NO3)cc1 (centres unmarked)	-0.125
CCOC(=O)C1CCN(C(=O)/C(=C/c2ccccc2)NC(=O)c2ccccc2)CC1	-30
CC1CCCN(CCCOc2ccc(Br)cc2Cl)C1.O=C(O)C(=O)O (centres unmarked)	-78.4
O=C(CCC(=O)N1CCOc2ccccc21)NCCCc1ccccc1	-17.5
Cc1ccc(-n2nc3c(=O)n(CC(=O)NCc4ccc(C)o4)nc(C)c3c2C)cc1	13.1
CCCOc1ccc(Cn2c(O)cc(=O)[nH]c2=O)cc1	14.1
CC1(C)CC2(CCO1)OC(=O)CC2C(=O)Nc1cccc2ccccc12 (centres unmarked)	12
Cc1ccc(NC(=O)NC(=O)CSc2nnc(-c3ccc(Cl)cc3Cl)n2N)c(C)c1	-6.38
COC(=O)C1=C(c2ccc(C(C)=O)cc2)C[C@@H]2CC[C@H]1N2C(=O)N1CCCC1	0.9
Cc1cc(NC(=O)CCC(=O)N(c2ccccc2)C(C(=O)NC2CCCC2)c2ccncc2)no1 (centres unmarked)	2.53
O=C(Cn1cnc2cc([N+](=O)[O-])ccc2c1=O)Nc1cccc2ccccc12	-5.73
Cc1ccccc1NS(=O)(=O)c1ccc(-c2ccc(=O)[nH]n2)o1	-2.13
O=C(NC1CC1)c1ccc(-c2nc3ccccc3s2)s1	10.7
COc1ccccc1NC(=O)c1nnn(Cc2ccccc2)c1NC(C)=O	2.36

Structure (SMILES)	hERG current change (%, negative = inhibition) at 10uM [%]
COc1ccc(-n2c(=O)c(CCC(=O)N(C)Cc3ccccc3C)nc3ccccc32)cc1	-50.4
Cn1c(N2CCOCC2)nc2c1c(=O)n(Cc1ccc(Cl)c(Cl)c1)c(=O)n2C	-50.5
COc1ccc(-c2nc(CN3CCN(Cc4cccc(Cl)c4)CC3)c(C)o2)cc1	-33.1
CC(Sc1nnc(-c2cccs2)n1Cc1ccccc1)C(=O)NCc1ccc2c(c1)OCO2 (centres unmarked)	-55.9
CSc1ccc(CN(C)CCc2ccccn2)cc1.O=C(O)C(=O)O	-64.4
Cc1ccc(OCCCCN2CCCCC2)c(Br)c1.O=C(O)C(=O)O	-62.6
N#Cc1ccc(OCc2nnc(SCC(=O)c3ccccc3)n2-c2ccccc2)cc1	-40.8
COc1cc(/C=N/n2cnnc2)ccc1OC(=O)c1ccncc1	8
CC(=O)c1c(C)[nH]c(C(=O)N2c3ccccc3CC2C)c1C (centres unmarked)	5.33
Cc1cc(CN(C)C(=O)CC2C(=O)NCCN2Cc2ccc(F)c(F)c2)on1 (centres unmarked)	31.1
O=C(NC1CC(=O)N(c2ccc(F)cc2)C1)N1CCN(C(=O)c2ccco2)CC1 (centres unmarked)	-63
CC1=C(C(=O)Nc2ccccn2)C(c2ccccc2)n2ncnc2N1 (centres unmarked)	13.7
CC(C)NC(=O)/C(=C\c1cccc([N+](=O)[O-])c1)NC(=O)c1ccccc1	-18.1
O=C(NCCOc1ccccc1)C1CCC(=O)N(Cc2ccc(Cl)cc2)C1 (centres unmarked)	-31.2
OC(CSc1ccccc1Cl)CN1CCN(c2ccc(F)cc2)CC1 (centres unmarked)	-57.4
CCCCC1(C(=O)OC)NC(c2ccc(O)cc2)C2C(=O)N(c3ccccc3)C(=O)C21 (centres unmarked)	2.03
Cc1ccc2nc(-c3ccc4c(c3)OCCO4)cc(C(=O)O)c2c1	4.86
COCCNC(=O)/C(C#N)=C/c1c(N2CC(C)OC(C)C2)nc2ccccn2c1=O (centres unmarked)	-0.67
COCCCNC(=O)c1cc(-c2cccnc2)nc2ccc(S(=O)(=O)N3CCCCCC3)cc12	30.6
CC(C)OCCCNC(=O)c1cccs1	-9.39
Cc1ccc(-n2ncc3c2CC(C)(C)CC3NC(=O)CCn2cncn2)cc1 (centres unmarked)	-76.8
O=S(=O)(N/N=C/c1ccc(F)cc1)c1ccccc1	6.88
COc1ccc(C2c3[nH]c4ccccc4c3CCN2CCCn2cccn2)c(C)c1C (centres unmarked)	-9.49

Structure (SMILES)	hERG current change (%, negative = inhibition) at 10uM [%]
COc1ccc(Cn2c(=S)[nH]c3cc(C(=O)NCCCN4CCOCC4)ccc3c2=O)cc1	24.1
Cc1cccc(NC(=O)CCc2nnc3ccc(NCc4ccco4)nn23)n1	6.78
Br.Oc1ccc(C2CNCCc3c2cc(O)c(O)c3Cl)cc1 (centres unmarked)	-3.12
Cc1ccc(-c2nnc(-c3ccccc3)c(N3CCOCC3)n2)cc1	-30
CCCCn1c(SCn2nnc3ccccc3c2=O)nc2cc(S(N)(=O)=O)ccc21	-34.5
COc1cc(/C=C(\C#N)C(=O)NCC2CCCO2)ccc1OCCC(C)C (centres unmarked)	4.67
CCCn1c(Nc2cccc(OC)c2)nc2ccccc21	14.8
CCN(CC)CCn1c2ccccc2c2nc(C)sc21	-30.6
COc1cccc(C(=O)C2CCCN(C(=O)c3ccccc3Cl)C2)c1 (centres unmarked)	5.15
COc1ccccc1NC(=O)CN1C(=O)NC(CC(C)C)C1=O (centres unmarked)	4.37
CCn1c(NCc2ccc(OC)cc2)nc2ccccc21	-21.7
CCOc1ncccc1C(=O)NCCc1ccc(Cl)cc1	-5.75
Fc1ccc(-n2c(Cc3ccccc3)nnc2SCc2nc(-c3ccc(Cl)cc3)no2)cc1	-1.6
O=C(Nc1ccccc1)OCCOc1cccc(Br)c1	1.49
O=C(NC(CO)Cc1ccccc1)c1ccccc1 (centres unmarked)	-10.5
CCOc1ccc(C(=O)NCC(=O)OCc2cc([N+](=O)[O-])cc3c2OCOC3)cc1OCC	-12
CC1(C)CC(O)CC(C)(C)N1CC(O)COCc1ccccc1 (centres unmarked)	11.7
c1cc(-c2sc(-c3ccncc3)c(-c3ccncc3)c2-c2ccncc2)ccn1	-66.6
Cl.OC(COc1ccc2c(c1)OCO2)CN1CCN(c2ccccc2)CC1 (centres unmarked)	-2.44
COc1ccccc1N(CC(=O)N1CCN(c2ccccc2)CC1)S(=O)(=O)c1ccc(C)cc1	17.5
CCCC(=O)Nc1nnc(-c2ccco2)s1	2.55
O=C(NC(=S)N1CCN(C/C=C/c2ccccc2)CC1)c1ccco1	-35
O=C(Cc1ccccc1)N1CCCC(c2nc(-c3ccc(S(=O)(=O)N4CCCC4)cc3)no2)C1 (centres unmarked)	-9.11

Structure (SMILES)	hERG current change (%, negative = inhibition) at 10uM [%]
COc1ccc2c(c1)cc1n2CCN=C1NCCO.Cl	-10.2
Cc1ccc(S(=O)(=O)n2c(C)nc3cc(C)ccc32)cc1	-3.01
CCN(Cc1ccccc1)C(=O)c1cccc(S(=O)(=O)N2CCN(c3ccc(F)cc3)CC2)c1	-47.2
CC(C)CNC(=S)NC(=O)c1csc([N+](=O)[O-])c1	9.85
CCC(C)OC(=O)C[N+](C)(C)CCOC1CC2CCC1(C)C2(C)C.[Cl-] (centres unmarked)	-17.3
CC(C)Oc1ccc(C(=O)CCN2CCCCC2)cc1	-20.9
O=C(CSc1n[nH]c(=O)[nH]c1=O)c1ccc(Cl)cc1Cl	16.1
O=C(Nc1ccc(F)cc1)N1CCN(c2nc3ccccc3s2)CC1	1.48
COc1ccc(CCNS(=O)(=O)c2ccc(Br)s2)cc1	-5.73
COc1ccc(C(=O)c2sc3nc(-c4ccccc4)ccc3c2N)cc1OC	18.1
Cc1ccccc1C(=O)NC1CCN(Cc2ccccc2)CC1	-29.1
COc1ccc(Cl)cc1C(=O)Nc1ccc(CN2CCCCC2)cc1	-52
Cc1ccc(N(Cc2ccccc2)C(=O)c2cccc(S(=O)(=O)N3CCOCC3)c2)cc1	-74.5
COc1ccc(/C=C(\NC(=O)c2ccco2)C(=O)N2CCOCC2)cc1	0.365
O=C(NC(=S)N1CCCCC1c1cccnc1)c1ccccc1 (centres unmarked)	4.5
COc1cc2c(c(OC)c1OC)-c1c(cc(OC)c(OC)c1OC)C[C@H](C)[C@H](C)C2	-71.9
CC(C)CC(C(=O)NC1CCCC1)N(Cc1cccs1)C(=O)c1snc(C(N)=O)c1N (centres unmarked)	-40.5
CCOC(=O)CNC(=O)N1CCC(CCOc2ccccc2)(C(=O)OCC)CC1	1.83
N=c1c2c(-c3ccccc3)c(-c3ccccc3)n(Cc3ccco3)c2ncn1CCCn1ccnc1	-74.3
Cc1cc(NC(=O)c2ccccc2)sc1C	5.55
CC(O)c1nc2cc([N+](=O)[O-])ccc2n1Cc1ccccc1 (centres unmarked)	1.79
O=C(CCCn1c(=S)[nH]c2ccsc2c1=O)NCc1ccco1	18.8
COc1ccccc1C1CC(c2ccc(NS(C)(=O)=O)cc2)=NN1C(=O)c1ccccc1 (centres unmarked)	-50.9
